The results in this text go back to the supplement of paper PMC12067926.

For the first test, the system named is Rhizobium 1 (Rhizobium herbae). The test can be described thus: relative growth (AUC of 72 h growth curve relative to DMSO control, dAUC) (ratio); higher = more growth (less inhibition), active = hit call of the paper. The following applies: 20 µM. In outline:
(§1)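 For relative growth (dAUC), the spline-integrated area under the growth curve was divided by the mean of the DMSO controls. Results were averaged over three biological replicates. Each replicate used a 1:100 dilution, into 96-well plates holding each chemical at 20 µM (1% DMSO), of isolates from Icelandic stream sediments and Silwood Park soil or whole sediment communities that had been grown to carrying capacity in Luria–Bertani medium. Plates were shaken briefly before each hourly A600 reading over 72 h.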
With `CCOc1cc(Oc2ccc(C(F)(F)F)cc2Cl)ccc1[N+](=O)[O-]`, the relative growth was 0.994 (inactive).

`O=C(NC(=O)c1c(F)cccc1F)Nc1ccc(OC(F)(F)C(F)OC(F)(F)F)c(Cl)c1` (centres undefined): the relative growth is 0.952 (inactive).

Take `Cc1cc(C)nc(Nc2ccccc2)n1`: the relative growth is 0.868 (inactive).

For the compound `CC(C)NC(=O)N1CC(=O)N(c2cc(Cl)cc(Cl)c2)C1=O`, the relative growth is 1.03 (inactive).

Take `Cc1nnc(-c2ccccc2)c(=O)n1N`: the relative growth was 1.07 (inactive).

As for `CSc1nc(NC(C)C)nc(NC(C)C)n1`, the relative growth was 0.858 (inactive).

Consider `C/C(=N\C#N)N(C)Cc1ccc(Cl)nc1`, for which the relative growth is 1.11 (inactive).

`Cc1cccc2sc3nncn3c12`: the relative growth was 0.846 (inactive).

Regarding `Fc1ccc(Oc2ccnc3cc(Cl)cc(Cl)c23)cc1`, the relative growth was 0.992 (inactive).

On to `COP(N)(=O)SC` (centres undefined), for which the relative growth is 0.973 (inactive).

For `COc1cc(OC)nc(NC(=O)NS(=O)(=O)c2ncccc2C(=O)N(C)C)n1`, the relative growth was 0.992 (inactive).

As for `CC[C@H]1CCC[C@H](O[C@H]2CC[C@H](N(C)C)[C@@H](C)O2)[C@@H](C)C(=O)C2=C[C@@H]3[C@@H](C=C(C)[C@@H]4C[C@@H](O[C@@H]5O[C@@H](C)[C@H](OC)[C@@H](OC)[C@H]5OC)C[C@@H]34)[C@@H]2CC(=O)O1.CC[C@H]1CCC[C@H](O[C@H]2CC[C@H](N(C)C)[C@@H](C)O2)[C@@H](C)C(=O)C2=C[C@H]3[C@@H]4C[C@H](O[C@@H]5O[C@@H](C)[C@H](OC)[C@@H](OC)[C@H]5OC)C[C@H]4C=C[C@H]3C2CC(=O)O1`, the relative growth was 0.89 (inactive).

For `COC(=O)N(C(=O)N1CO[C@@]2(C(=O)OC)Cc3cc(Cl)ccc3C2=N1)c1ccc(OC(F)(F)F)cc1`, the relative growth was 1 (inactive).

As for `N#Cc1c[nH]cc1-c1cccc2c1OC(F)(F)O2`, the relative growth was 0.932 (inactive).

For `CC(C)N(C(=O)COc1nnc(C(F)(F)F)s1)c1ccc(F)cc1`, the relative growth is 1.02 (inactive).

With `CC1(C)C(C=C(Cl)Cl)C1C(=O)OC(C#N)c1ccc(F)c(Oc2ccccc2)c1` (centres undefined), the relative growth is 1.06 (inactive).

As for `Cc1c(COC(=O)[C@@H]2[C@H](/C=C(\Cl)C(F)(F)F)C2(C)C)cccc1-c1ccccc1` (racemic), the relative growth was 0.893 (inactive).

Turning to `COc1cc(C)c(C(=O)c2c(OC)ccc(Br)c2C)c(OC)c1OC`, the relative growth is 0.937 (inactive).

For the compound `CC(C)(C)C(O)(CCc1ccc(Cl)cc1)Cn1cncn1` (centres undefined), the relative growth was 0.918 (inactive).

For `CCCC(Cn1cncn1)c1ccc(Cl)cc1Cl` (centres undefined), the relative growth was 1.04 (inactive).

In the case of `C[C@@H]1[C@@H](c2ccc(Cl)cc2)SC(=O)N1C(=O)NC1CCCCC1`, the relative growth is 0.964 (inactive).

Regarding `O=C1C2(Cl)C3(Cl)C4(Cl)C(Cl)(Cl)C5(Cl)C3(Cl)C1(Cl)C5(Cl)C24Cl` (centres undefined), the relative growth was 0.292 (active).

For the compound `OC(Cc1ccccc1Cl)(Cn1nc[nH]c1=S)C1(Cl)CC1` (centres undefined), the relative growth is 1.07 (inactive).

Consider `CC1(C)[C@H](C(=O)O[C@H](C#N)c2cccc(Oc3ccccc3)c2)[C@@H]1C=C(Br)Br`, for which the relative growth is 1.23 (inactive).

As for `N#Cc1c(Cl)c(Cl)c(Cl)c(C#N)c1Cl`, the relative growth was 0.17 (active).

In the case of `CCOc1ccc(C(C)(C)COCc2cccc(Oc3ccccc3)c2)cc1`, the relative growth is 0.851 (inactive).

With `Cc1cc(C(F)(C(F)(F)F)C(F)(F)F)ccc1NC(=O)c1cccc(I)c1C(=O)NC(C)(C)CS(C)(=O)=O`, the relative growth is 0.937 (inactive).

On to `N#Cc1nn(-c2c(Cl)cc(C(F)(F)F)cc2Cl)c(N)c1[S+]([O-])C(F)(F)F` (centres undefined), for which the relative growth was 0.971 (inactive).

In the case of `CNC(=O)Oc1cccc2ccccc12`, the relative growth was 0.906 (inactive).

Regarding `CO/N=C(/C(=O)OC)c1ccccc1CO/N=C(\C)c1cccc(C(F)(F)F)c1`, the relative growth is 0.921 (inactive).

Consider `CC1(C)CON(Cc2ccccc2Cl)C1=O`, for which the relative growth was 0.983 (inactive).

For the compound `CCCN(CCC)C(=O)SCc1ccccc1`, the relative growth is 1.05 (inactive).

Regarding `CC[C@H](C)[C@H]1O[C@]2(C=C[C@@H]1C)C[C@@H]1C[C@@H](C/C=C(\C)[C@@H](O[C@H]3C[C@H](OC)[C@@H](O[C@H]4C[C@H](OC)[C@@H](O)[C@H](C)O4)[C@H](C)O3)[C@@H](C)/C=C/C=C3\CO[C@@H]4[C@H](O)C(C)=C[C@@H](C(=O)O1)[C@]34O)O2.CO[C@H]1C[C@H](O[C@H]2[C@H](C)O[C@@H](O[C@@H]3/C(C)=C/C[C@@H]4C[C@@H](C[C@]5(C=C[C@H](C)[C@@H](C(C)C)O5)O4)OC(=O)[C@@H]4C=C(C)[C@@H](O)[C@H]5OC/C(=C\C=C\[C@@H]3C)[C@]54O)C[C@@H]2OC)O[C@@H](C)[C@@H]1O`, the relative growth was 0.807 (inactive).

As for `Nc1c(Cl)c(F)nc(OCC(=O)O)c1Cl`, the relative growth is 0.958 (inactive).

`O=C1C=C(N(Cc2ccc(Cl)nc2)CC(F)F)CO1`: the relative growth is 0.978 (inactive).

Take `CC1(C)C(C(=O)OC(C#N)c2cccc(Oc3ccccc3)c2)C1(C)C` (centres undefined): the relative growth was 1.05 (inactive).

Turning to `COP(=O)(OC)OC=C(Cl)Cl`, the relative growth was 1.01 (inactive).

Another test has as its system Serratia 1 (Serratia sp. 2015-2462-01). Described as above. To be noted: 20 µM. The method in brief:
as §1
Regarding `CCOc1cc(Oc2ccc(C(F)(F)F)cc2Cl)ccc1[N+](=O)[O-]`, the relative growth is 0.952 (inactive).

`O=C(NC(=O)c1c(F)cccc1F)Nc1ccc(OC(F)(F)C(F)OC(F)(F)F)c(Cl)c1` (centres undefined): the relative growth is 0.995 (inactive).

In the case of `Cc1cc(C)nc(Nc2ccccc2)n1`, the relative growth is 0.937 (inactive).

Regarding `CC(C)NC(=O)N1CC(=O)N(c2cc(Cl)cc(Cl)c2)C1=O`, the relative growth is 0.982 (inactive).

For `Cc1nnc(-c2ccccc2)c(=O)n1N`, the relative growth was 0.966 (inactive).

Turning to `CSc1nc(NC(C)C)nc(NC(C)C)n1`, the relative growth is 0.983 (inactive).

Consider `C/C(=N\C#N)N(C)Cc1ccc(Cl)nc1`, for which the relative growth was 0.976 (inactive).

`Cc1cccc2sc3nncn3c12`: the relative growth was 0.947 (inactive).

Turning to `Fc1ccc(Oc2ccnc3cc(Cl)cc(Cl)c23)cc1`, the relative growth was 1.01 (inactive).

Turning to `COP(N)(=O)SC` (centres undefined), the relative growth was 0.965 (inactive).

In the case of `COc1cc(OC)nc(NC(=O)NS(=O)(=O)c2ncccc2C(=O)N(C)C)n1`, the relative growth is 1 (inactive).

Turning to `CC[C@H]1CCC[C@H](O[C@H]2CC[C@H](N(C)C)[C@@H](C)O2)[C@@H](C)C(=O)C2=C[C@@H]3[C@@H](C=C(C)[C@@H]4C[C@@H](O[C@@H]5O[C@@H](C)[C@H](OC)[C@@H](OC)[C@H]5OC)C[C@@H]34)[C@@H]2CC(=O)O1.CC[C@H]1CCC[C@H](O[C@H]2CC[C@H](N(C)C)[C@@H](C)O2)[C@@H](C)C(=O)C2=C[C@H]3[C@@H]4C[C@H](O[C@@H]5O[C@@H](C)[C@H](OC)[C@@H](OC)[C@H]5OC)C[C@H]4C=C[C@H]3C2CC(=O)O1`, the relative growth was 1.1 (inactive).

As for `COC(=O)N(C(=O)N1CO[C@@]2(C(=O)OC)Cc3cc(Cl)ccc3C2=N1)c1ccc(OC(F)(F)F)cc1`, the relative growth was 0.967 (inactive).

For `N#Cc1c[nH]cc1-c1cccc2c1OC(F)(F)O2`, the relative growth was 0.942 (inactive).

Regarding `CC(C)N(C(=O)COc1nnc(C(F)(F)F)s1)c1ccc(F)cc1`, the relative growth was 0.984 (inactive).

In the case of `CC1(C)C(C=C(Cl)Cl)C1C(=O)OC(C#N)c1ccc(F)c(Oc2ccccc2)c1` (centres undefined), the relative growth is 0.994 (inactive).

As for `Cc1c(COC(=O)[C@@H]2[C@H](/C=C(\Cl)C(F)(F)F)C2(C)C)cccc1-c1ccccc1` (racemic), the relative growth was 1.01 (inactive).

As for `COc1cc(C)c(C(=O)c2c(OC)ccc(Br)c2C)c(OC)c1OC`, the relative growth is 1.02 (inactive).

With `CC(C)(C)C(O)(CCc1ccc(Cl)cc1)Cn1cncn1` (centres undefined), the relative growth was 0.943 (inactive).

`CCCC(Cn1cncn1)c1ccc(Cl)cc1Cl` (centres undefined): the relative growth was 0.994 (inactive).

In the case of `C[C@@H]1[C@@H](c2ccc(Cl)cc2)SC(=O)N1C(=O)NC1CCCCC1`, the relative growth was 1 (inactive).

Take `O=C1C2(Cl)C3(Cl)C4(Cl)C(Cl)(Cl)C5(Cl)C3(Cl)C1(Cl)C5(Cl)C24Cl` (centres undefined): the relative growth is 0.909 (inactive).

Turning to `OC(Cc1ccccc1Cl)(Cn1nc[nH]c1=S)C1(Cl)CC1` (centres undefined), the relative growth is 1.05 (inactive).

Regarding `CC1(C)[C@H](C(=O)O[C@H](C#N)c2cccc(Oc3ccccc3)c2)[C@@H]1C=C(Br)Br`, the relative growth was 1 (inactive).

Consider `N#Cc1c(Cl)c(Cl)c(Cl)c(C#N)c1Cl`, for which the relative growth is 0.92 (inactive).

Regarding `CCOc1ccc(C(C)(C)COCc2cccc(Oc3ccccc3)c2)cc1`, the relative growth was 0.956 (inactive).

On to `Cc1cc(C(F)(C(F)(F)F)C(F)(F)F)ccc1NC(=O)c1cccc(I)c1C(=O)NC(C)(C)CS(C)(=O)=O`, for which the relative growth stood at 1.19.

With `N#Cc1nn(-c2c(Cl)cc(C(F)(F)F)cc2Cl)c(N)c1[S+]([O-])C(F)(F)F` (centres undefined), the relative growth was 0.96 (inactive).

On to `CNC(=O)Oc1cccc2ccccc12`, for which the relative growth is 0.932 (inactive).

`CO/N=C(/C(=O)OC)c1ccccc1CO/N=C(\C)c1cccc(C(F)(F)F)c1`: the relative growth was 0.952 (inactive).

For the compound `CC1(C)CON(Cc2ccccc2Cl)C1=O`, the relative growth is 0.94 (inactive).

Regarding `CCCN(CCC)C(=O)SCc1ccccc1`, the relative growth is 0.998 (inactive).

On to `CC[C@H](C)[C@H]1O[C@]2(C=C[C@@H]1C)C[C@@H]1C[C@@H](C/C=C(\C)[C@@H](O[C@H]3C[C@H](OC)[C@@H](O[C@H]4C[C@H](OC)[C@@H](O)[C@H](C)O4)[C@H](C)O3)[C@@H](C)/C=C/C=C3\CO[C@@H]4[C@H](O)C(C)=C[C@@H](C(=O)O1)[C@]34O)O2.CO[C@H]1C[C@H](O[C@H]2[C@H](C)O[C@@H](O[C@@H]3/C(C)=C/C[C@@H]4C[C@@H](C[C@]5(C=C[C@H](C)[C@@H](C(C)C)O5)O4)OC(=O)[C@@H]4C=C(C)[C@@H](O)[C@H]5OC/C(=C\C=C\[C@@H]3C)[C@]54O)C[C@@H]2OC)O[C@@H](C)[C@@H]1O`, for which the relative growth is 0.958 (inactive).

In the case of `Nc1c(Cl)c(F)nc(OCC(=O)O)c1Cl`, the relative growth is 0.996 (inactive).

With `O=C1C=C(N(Cc2ccc(Cl)nc2)CC(F)F)CO1`, the relative growth is 0.962 (inactive).

In the case of `CC1(C)C(C(=O)OC(C#N)c2cccc(Oc3ccccc3)c2)C1(C)C` (centres undefined), the relative growth is 1 (inactive).

In the case of `COP(=O)(OC)OC=C(Cl)Cl`, the relative growth is 0.96 (inactive).
